Shown are actives, neighbours in structure and some others; about 17% of the full set was active somewhere.
TDP1 cell noCPT: qHTS for Inhibitors of human tyrosyl-DNA phosphodiesterase 1 (TDP1): qHTS in cells in absence of CPT. DT40 Tdp1-/- hTDP1 cells, no CPT, ATP luminescence, 48 h. Potency, µM (top dose mostly 46.2 µM), without a hit: top-dose activity change, negative = growth inhibition, most hits filed as inhibitors. hit rate 15% among 420,000. AID 686978, 2013; further: on the % scale 0 is the no-effect control and ±100 the full control effect; nearly all actives have a fitted effect of over 55% in size
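No-CPT arm: Tdp1-/-;hTDP1 DT40 cells (400/well) plus compounds, incubated ≥48 hr at 37 °C. Readout CellTiter-Glo luminescence.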
TGFb inhibitor: TGF-b pathway inhibition; HepG2 CAGA-GFP TGF-b/SMAD3 reporter, GFP fluorescence, 18 h; TGF-beta stimulated, 500 pg/mL final; Potency, µM (top dose mostly 46.1 µM), for the others: at the top dose activity, negative = inhibition, actives largely listed as inhibitors; hit rate 1.2% among 410,000; further: on the % scale 0 is the no-effect control and ±100 the full control effect; nearly all actives have a fitted effect of over 65% in size
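Per well, imaged GFP fluorescence of HEPG2 CAGA-GFP cells gives the signal; cells get compound, then TGF-beta (500 pg/mL final), 18 h at 37 degrees C; %Activity versus -TGF-beta and +DMSO controls.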
DT40 TDP1 CPT: DT40-hTDP1 cell growth loss with CPT; Potency, µM (doses to about 46.2 µM), without a hit: at the highest dose activity change, negative = growth inhibition, actives largely listed as inhibitors; chicken DT40 Tdp1-/-;hTDP1 cells + 20 nM CPT, ATP luminescence, 48 h; hit rate 12% among 420,000; further: on the % scale 0 is the no-effect control and ±100 the full control effect; nearly all actives have a fitted effect of over 55% in size
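Chicken DT40 Tdp1-/- cells stably complemented with human TDP1 were seeded at 400 cells/well in medium containing 20 nM camptothecin, exposed to pin-transferred compounds, and grown at 37 °C for at least 48 hr. Viability was read as ATP luminescence.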
HT1080-NT tox: kills 2HG-producing HT-1080-NT fibrosarcoma cells. Potency, µM (highest dose often 46.1 µM), for the others: at the highest dose activity, negative = less viability, most hits filed as cytotoxic. hit rate 1.6% among 360,000. HT-1080-NT fibrosarcoma viability, CellTiter-Glo ATP luminescence, 48 h;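 further: NT is the 2HG producing partner of a matched IDH1 knockdown line; 0% = DMSO-treated cells and -100% = media-only wells without cells; nearly all actives have a fitted effect of over 55% in size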
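A 48-hour cytotoxicity screen used HT-1080-NT cells plated 2 hours before compound delivery. ATP-based CellTiter-Glo luminescence measured viability, normalized to DMSO and no-cell controls.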
HT1080 IDH1KD tx: HT-1080 IDH1 knockdown cell toxicity (counter line); HT-1080 IDH1 knockdown viability, ATP luminescence, 48 h; Potency, µM (top dose mostly 46.1 µM), for inactives: top-dose activity, negative = toxicity, most hits filed as cytotoxic; hit rate 2% among 360,000;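 further: 0% = DMSO wells and -100% = cell-free medium wells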
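In this qHTS, HT-1080 cells depleted of IDH1 are exposed for 48 h at 37 °C to compound titrations. Toxicity is scored from CellTiter-Glo luminescence, with DMSO as full viability and medium alone as none.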
HepG2 viability: HepG2 cytotoxicity, counter-screen for TGF-b inhibitors; HepG2 CAGA-GFP viability, ATP luminescence, 18 h; Potency, µM (top dose mostly 46.1 µM), without a hit: at the highest dose activity change, negative = cytotoxicity, actives largely listed as cytotoxic; hit rate 0.76% among 410,000; AID 588856
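HepG2 CAGA-GFP cells (1000/well, DMEM with 1% FBS) received compound, then TGF-beta at 500 pg/mL final, and were incubated 18 hours at 37 degrees C. Viability was read by CellTiter-Glo luminescence. Media-only wells were set as complete cell-killing and DMSO as no toxicity.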
The depositor's hits bear a star; [ ] = remark or other dose. The call rests on the fitted dose curve; in most records, active means well fitted curve in the direction sought with a large enough effect; inconclusive means small, poorly fitted or top-dose-only effect, or another doubt; inactive means no such curve, though single readings can be large; an effect the other way counts as inactive or inconclusive. Potency means the concentration at half of the fitted maximal effect.

What do the screens show for `Cc1cccc(C2C=C(c3ccc(C)c(C)c3)Nc3nnnn32)c1` (centres undefined)?
TDP1 cell noCPT: 2.6µM*; TGFb inhibitor: -2%; DT40 TDP1 CPT: 2.6µM*; HepG2 viability: -2%

Results for COc1ccccc1-c1csc(C(O)c2cccc(Cl)c2)n1 (centres undefined) ?
TDP1 cell noCPT: inconclusive; TGFb inhibitor: inconclusive; DT40 TDP1 CPT: 21µM*; HT1080-NT tox: 4%; HT1080 IDH1KD tx: -5%; HepG2 viability: -49%

What do the screens show for `OC(C[n+]1ccccc1Cl)c1ccccc1` (centres undefined)?
TDP1 cell noCPT: -21%; TGFb inhibitor: 8%; DT40 TDP1 CPT: -9%; HepG2 viability: 0%

Results for O=C(Cn1c(=O)c2ccccc2n(CC(=O)Nc2ccc(F)cc2F)c1=O)NCCc1ccccc1 ?
TDP1 cell noCPT: 5%; TGFb inhibitor: -13%; DT40 TDP1 CPT: -10%; HepG2 viability: 0%

How did CC(=O)N1CCc2cc(C(=O)CN3CCN(c4cccc(Cl)c4)CC3)ccc21 do in these assays?
TDP1 cell noCPT: 21µM*; TGFb inhibitor: 1%; DT40 TDP1 CPT: 15µM*; HT1080-NT tox: 7%; HT1080 IDH1KD tx: 1%; HepG2 viability: -4%

How did O=C(NCC1CCN(Cc2ccccc2F)CC1)Nc1cccc(Br)c1 do in these assays?
TDP1 cell noCPT: 16µM*; TGFb inhibitor: inconclusive; DT40 TDP1 CPT: inconclusive; HT1080-NT tox: inconclusive; HT1080 IDH1KD tx: inconclusive; HepG2 viability: -24%

How did O=c1c2ccccc2oc2ccccc12 do in these assays?
TDP1 cell noCPT: -14%; DT40 TDP1 CPT: -5%

How did COc1ccc2nc(N(Cc3cccnc3)C(=O)Cc3ccccc3)sc2c1 do in these assays?
TDP1 cell noCPT: -7%; TGFb inhibitor: -36%; DT40 TDP1 CPT: -13%; HepG2 viability: -19%

What do the screens show for `COc1ccc(/C=N/Nc2ncnc3c2[nH]c2ccccc23)c(OC)c1OC`?
TDP1 cell noCPT: -29%; TGFb inhibitor: inconclusive; DT40 TDP1 CPT: -15%; HT1080-NT tox: -4%; HT1080 IDH1KD tx: -3%; HepG2 viability: -2%

What do the screens show for `CON(c1nc(Cl)nc(N(C)C)n1)S(=O)(=O)c1ccc(C)cc1`?
TDP1 cell noCPT: 16µM*; TGFb inhibitor: -23%; DT40 TDP1 CPT: -6%; HT1080-NT tox: -16%; HT1080 IDH1KD tx: inconclusive; HepG2 viability: -13%

How did COc1nnc(-c2ccc(N3CCCCC3)c(N)c2)c2ccccc12 do in these assays?
TDP1 cell noCPT: 8.2µM*; TGFb inhibitor: -23%; DT40 TDP1 CPT: 7.3µM*; HT1080-NT tox: -6%; HT1080 IDH1KD tx: -27%; HepG2 viability: -11%

What do the screens show for `CCN(CC)c1ccc(C(=O)OCc2cc(=O)oc3cc(O)ccc23)cc1`?
TDP1 cell noCPT: 16µM*; TGFb inhibitor: 3%; DT40 TDP1 CPT: inconclusive; HT1080-NT tox: inconclusive; HT1080 IDH1KD tx: inconclusive; HepG2 viability: -15%

What do the screens show for `CCN(CC)CCN1C(=O)C(=O)/C(=C(/O)c2ccc(S(=O)(=O)N3CCOCC3)cc2)C1c1ccc(C(C)C)cc1` (centres undefined)?
TDP1 cell noCPT: 0%; TGFb inhibitor: -8%; DT40 TDP1 CPT: -8%; HT1080-NT tox: 4%; HT1080 IDH1KD tx: 6%; HepG2 viability: 9%

What do the screens show for `CCOc1ccccc1N(C)C(=O)C1CCCN(c2ncnc3onc(-c4ccc(F)cc4)c23)C1` (centres undefined)?
TDP1 cell noCPT: 8.2µM*; TGFb inhibitor: -15%; DT40 TDP1 CPT: 12µM*; HepG2 viability: -24%

What do the screens show for `COC(=O)c1nn(-c2ccc(C)cc2)c2nnc(Cc3ccccc3)c(=O)n12`?
TDP1 cell noCPT: 2%; TGFb inhibitor: -20%; DT40 TDP1 CPT: -4%; HT1080-NT tox: 10%; HT1080 IDH1KD tx: 2%; HepG2 viability: 11%

How did O=c1oc2ccccc2c(NC(c2ccccc2)c2ccccc2)c1[N+](=O)[O-] do in these assays?
TDP1 cell noCPT: inconclusive; TGFb inhibitor: -28%; DT40 TDP1 CPT: inconclusive; HT1080-NT tox: -4%; HT1080 IDH1KD tx: -26%; HepG2 viability: -18%

What do the screens show for `COc1cccc(NC(=S)NC(=O)c2cccnc2)c1`?
TDP1 cell noCPT: 1%; TGFb inhibitor: -9%; DT40 TDP1 CPT: -12%; HT1080-NT tox: 0%; HT1080 IDH1KD tx: 3%; HepG2 viability: -17%

What do the screens show for `CCCCCOc1ccc(C2c3c(oc4ccccc4c3=O)C(=O)N2c2nc(C)c(C)s2)cc1OCC` (centres undefined)?
TDP1 cell noCPT: -23%; TGFb inhibitor: -18%; DT40 TDP1 CPT: -18%; HepG2 viability: 11%

How did CCN(CC)CCNC(=O)COc1ccc(OC)cc1 do in these assays?
TDP1 cell noCPT: 11%; TGFb inhibitor: 2%; DT40 TDP1 CPT: 18%; HT1080-NT tox: 7%; HT1080 IDH1KD tx: 4%; HepG2 viability: -1%

How did CC(C)CNC(=S)N1CCC(c2nc(-c3ccc(F)cc3)no2)CC1 do in these assays?
TDP1 cell noCPT: 21µM*; TGFb inhibitor: -33%; DT40 TDP1 CPT: 21µM*; HT1080-NT tox: inconclusive; HT1080 IDH1KD tx: inconclusive; HepG2 viability: -16%

How did COCCCn1c(SCC(=O)NC(C)C)nnc1-c1ccccc1 do in these assays?
TDP1 cell noCPT: 23µM*; TGFb inhibitor: 1%; DT40 TDP1 CPT: inconclusive; HT1080-NT tox: 1%; HT1080 IDH1KD tx: -3%; HepG2 viability: -26%

What do the screens show for `CCOC(=O)CSC1=NC(=O)/C(=C/c2ccc(Br)cc2)S1`?
TDP1 cell noCPT: 4.1µM*; TGFb inhibitor: 6%; DT40 TDP1 CPT: 2.6µM*; HT1080-NT tox: inconclusive; HT1080 IDH1KD tx: inconclusive; HepG2 viability: -20%

How did O=C1NC(=S)N/C1=C/c1ccc2ccccc2c1 do in these assays?
TDP1 cell noCPT: -21%; TGFb inhibitor: -1%; DT40 TDP1 CPT: 4%; HT1080-NT tox: 15%; HT1080 IDH1KD tx: 4%; HepG2 viability: -1%

How did COc1ccc(NC(=O)CCc2nnc3ccc(N4CCC(C)CC4)nn23)cc1 do in these assays?
TDP1 cell noCPT: inconclusive; TGFb inhibitor: 0%; DT40 TDP1 CPT: inconclusive; HT1080-NT tox: 9%; HT1080 IDH1KD tx: 14%; HepG2 viability: 10%

What do the screens show for `Cc1cc(=O)cc2oc3cc(N)c(-c4c(C)cc(O)cc4O)c(C)c3nc1-2`?
TDP1 cell noCPT: -24%; DT40 TDP1 CPT: 5%

Source: PubChem
